Assay outcomes (PubChem)
Rows were chosen to be rich in hits. Some 1.7% of all compounds tested hit in one or more screens of this group.
PriA SSB inh = K. pneumoniae PriA-SSBct interaction inhibition; AlphaScreen SSBct-PriA binding, biotinylated peptide; inhibition, % at 33 µM; 430,000 tested, 0.6% active; AID 1272365; in the data active = inhibition mostly above about 37%, no sharp cut-off; inactive = mostly below about 20%;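 note: plate controls were negative control peptide for no effect and reference peptide for full effect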
VHR inh abs = DUSP3 (human) phosphatase inhibition. AID 1654. recombinant VHR phosphatase, pNPP absorbance. P51452. 290,000 tested, 0.52% active. inhibition, % at 13.3 µM; in the data active = inhibition above about 50%
SARS 3CLpro inh = SARS-CoV 3CLpro protease inhibition; P0C6X7; inhibition, % at 6 µM; recombinant SARS-CoV 3CLpro, quenched FRET peptide cleavage; 290,000 tested, 0.14% active; in the data active = inhibition above about 12%
CCHFV vOTU inh = CCHFV vOTU protease inhibition | 370,000 tested, 0.55% active | Pep-AMC fluorescence | inhibition, % at 11.5 µM; in the data active = inhibition above about 30%; note: 0% = vehicle wells with enzyme and 100% = no enzyme wells
RecA intein inh = inhibitors of M. tuberculosis RecA intein splicing | 290,000 tested, 0.75% active | AID 2221 | cell-free RecA intein splicing, fluorescence | P9WHJ3 | inhibition, % (no concentration beside the values); in the data active = inhibition above about 30%;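 note: 0% = vehicle wells and 100% = reference inhibitor control wells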
Target sequence (P9WHJ3 whole entry, looked up): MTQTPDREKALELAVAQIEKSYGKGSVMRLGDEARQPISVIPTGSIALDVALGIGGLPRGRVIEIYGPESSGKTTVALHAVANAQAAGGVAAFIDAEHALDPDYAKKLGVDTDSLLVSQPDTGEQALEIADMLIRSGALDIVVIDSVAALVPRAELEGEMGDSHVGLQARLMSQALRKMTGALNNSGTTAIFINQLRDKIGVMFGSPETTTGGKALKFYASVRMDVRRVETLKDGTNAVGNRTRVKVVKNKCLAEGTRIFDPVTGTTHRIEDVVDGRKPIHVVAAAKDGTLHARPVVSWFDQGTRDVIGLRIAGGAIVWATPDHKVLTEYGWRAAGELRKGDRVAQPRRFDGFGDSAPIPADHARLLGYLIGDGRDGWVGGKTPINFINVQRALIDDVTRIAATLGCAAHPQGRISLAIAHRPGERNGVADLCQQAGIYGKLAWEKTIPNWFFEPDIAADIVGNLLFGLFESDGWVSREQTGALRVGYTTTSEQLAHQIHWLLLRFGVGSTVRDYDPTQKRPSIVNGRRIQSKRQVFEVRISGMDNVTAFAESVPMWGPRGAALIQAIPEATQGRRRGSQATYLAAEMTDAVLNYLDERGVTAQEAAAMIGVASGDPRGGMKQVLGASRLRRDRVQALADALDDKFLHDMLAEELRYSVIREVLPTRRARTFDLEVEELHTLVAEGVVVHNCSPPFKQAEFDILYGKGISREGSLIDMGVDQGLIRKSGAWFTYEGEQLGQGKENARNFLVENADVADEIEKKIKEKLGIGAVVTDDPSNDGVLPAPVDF
* marks the source's active call; other numbers are inactive results; · = no result given; ! = repeats disagree.

SMILES	PriA SSB inh	VHR inh abs	SARS 3CLpro inh	CCHFV vOTU inh	RecA intein inh
COc1ccc(OC)c2c(C)cc(N3CCCN(C)CC3)nc12	43.9*	3.5	-2.0	-22.9	-0.1
Cc1ccc(S(=O)(=O)NCCNS(=O)(=O)c2ccc(C)cc2)cc1	26.8	58.2*	-2.9	6.8	-2.3
O=C(c1nn(-c2ccccc2)c2c1CCc1occc1-2)N1CCc2ccccc21	2.0	·	·	·	·
O=C(c1ccccc1C(F)(F)F)N1CC(n2ccnn2)C1	-5.0	·	·	·	·
CC1=NN(c2cc(Cl)c(S(=O)(=O)O)cc2Cl)C(=O)C1	1.1	·	·	5.3	·
Cc1ccccc1CNS(=O)(=O)c1csc(C(N)=O)c1	-3.2	55.5*	3.2	0.8	6.7
C=CCn1c(O)c(C=Nc2ccc(N(CC)CC)cc2)c(=O)[nH]c1=O	-9.2	2.4	-2.2	40.3*	-3.1
Cc1ccc(-c2cc(-c3ccc(C)cc3)[n+](-c3ccc(C(=O)[O-])cc3)c(-c3ccc(C)cc3)c2)cc1	·	·	·	-2.3	40.5*
O=C(Cc1ccc(F)cc1)NNC(=O)c1ccc(=O)n(Cc2ccccc2)c1	-1.0	·	·	·	·
Cc1cc2cc(CNC(=O)Nc3cccc(Cl)c3)ccc2n1C	59.8*!	10.8	-3.4	3.4	-0.2
COC(=O)CCCCCN1C(=O)/C(=C\c2ccncc2)SC1=S	5.7	28.9	1.9	-9.5	33.9*
CC(=NNC(=O)c1ccccc1Cl)c1ccccn1	8.6	·	·	·	·
Cc1cc2ncc3c(n2n1)CCN(S(=O)(=O)c1ccc(Cl)s1)C3	-1.0	·	·	·	·
COCCN(Cc1ccoc1)C(=O)c1cc(C)cs1	0.0	·	·	·	·
COc1ccc(CNCCC(c2ccc(OC(C)C)cc2)c2ccccc2OC)cc1 (stereo not drawn)	4.1	·	1.4	27.2	16.7
CCc1cccc(NC(=O)Nc2cnc(N3CCOCC3)nc2)c1	-15.0	·	·	·	·
Cc1ccn2c(=O)nc(SCC(=O)NCc3ccccc3)nc2c1	0.4	·	·	2.1	-2.5
COc1ccc(N(/N=C2\Sc3ccccc3C2=O)C(C)=O)cc1	·	14.4	-5.1	0.8	1.7
CCCC(=O)Oc1ccc(C2NC(=O)c3ccccc3O2)cc1OC (stereo not drawn)	-15.6	59.7*	-3.0	-7.0	-0.1
CCOC(=O)c1c(S(=O)(=O)N(C)Cc2ccccc2)c(C)n(C)c1C	-6.2	57.7*	-6.4	-3.3	5.2
CC1CC(=NNc2ccc(S(N)(=O)=O)cc2[N+](=O)[O-])CC(C)(C)C1 (stereo not drawn)	51.9*	·	·	·	·
COc1ccccc1-c1n[nH]c(=S)n1Cc1ccccc1	5.0	11.4	1.7	1.6	-0.2
O=C(Nc1nnc(C2CCC2)s1)c1ccccn1	101.8*	·	·	·	·
Cc1cc(C)n2nc(Nc3ccc(S(N)(=O)=O)cc3)nc2n1	-3.0	·	·	·	·
CCCCN(C)S(=O)(=O)c1ccc(C(=O)Nc2nnc(Cc3cccs3)o2)cc1	58.0*	·	·	·	·
SMILES	PriA SSB inh	VHR inh abs	SARS 3CLpro inh	CCHFV vOTU inh	RecA intein inh
O=c1[nH]c2ccccc2n1C1=CCNCC1	19.4	52.0*	0.2	2.7	-0.4
COc1ccc(OC)c2sc(N(CCN(C)C)C(=O)c3ccc4ccccc4c3)nc12	54.0*	11.4	4.8	9.2	4.5
NCC1COC2(CCCCC2)O1 (stereo not drawn)	25.0	·	·	·	·
O=C(Nc1nnc(SCc2ccc(F)cc2)s1)c1ccccn1	78.3*	17.9	6.3	17.0	5.7
CC1CCCC(NC(=O)CSC2CCCCC2)C1C (stereo not drawn)	-12.4	20.4	2.0	10.4	-0.5
O=C(O)CC1(CC(=O)Nc2ccccc2C(=O)c2ccccc2)CCCC1	-7.3	-24.1	2.3	14.0	0.0
CCOC(=O)N1CCN(C(=O)c2cc3cc([N+](=O)[O-])ccc3s2)CC1	7.0	·	·	·	·
Cc1cc(C)cc(C(=O)Nc2ccc(-c3ccc4nnc(-c5ccccn5)n4n3)cc2)c1	67.0*	·	·	·	·
Cc1cc(C(=O)N2CCC(Cc3n[nH]c(=O)n3-c3ccccc3F)CC2)no1	-4.0	·	·	·	·
O=C(Nc1nc(-c2ccccn2)cs1)c1ccccc1Br	91.0*	·	·	·	·
O=C(Nc1ccc(CN2CCN(c3ccccn3)CC2)cc1)Nc1ccc2c(c1)OCO2	50.0*	·	·	·	·
c1ccc(-c2csc(Nc3cccnc3)n2)nc1	71.3*	13.5	2.5	-13.8	0.9
CSC1CC2CCC(C1)N2C(=O)c1ccsc1 (stereo not drawn)	94.0*	·	·	·	·
C=CCn1c(SCc2csc(C)n2)nc2scc(-c3ccc(Cl)cc3)c2c1=O	-3.0	·	·	·	·
COC(=O)c1ccccc1NC(=O)c1nc(S(=O)(=O)Cc2ccccc2)ncc1Cl	6.5	5.5	-6.7	12.9	2.4
CC(C)Oc1ccc(C(=O)Nc2nnc(-c3ccc(Br)cc3)o2)cc1	-3.0	·	·	·	·
Clc1ccc2nc(CN3CCCc4ccccc43)cn2c1	42.6*	-9.6	1.2	7.8	4.3
O=C(CNC1=NCCC1)c1ccc(Cl)cc1	-6.2	14.7	1.3	8.9	45.2*
COC(C)(CNS(=O)(=O)c1ccc(NC(C)=O)cc1)c1cccc(Cl)c1 (stereo not drawn)	-15.0	·	·	·	·
O=[N+]([O-])c1ccc(CN=C(NC(=S)N2CCOCC2)c2ccc([N+](=O)[O-])cc2)cc1	-15.0	·	·	·	·
S=c1[nH]nc(-c2ccccn2)n1N=Cc1ccc(Br)s1	79.2*	·	·	·	·
CC(=NNC(=O)CC#N)c1cc2ccc(O)cc2oc1=O	-12.9	·	·	·	·
O=C(Cn1c(=O)oc2ccccc21)NC[C@H](O)c1ccc2c(c1)CCO2	-21.0	·	·	·	·
Cc1cnc2n(c1=O)C(CC(=O)N1CCN(c3ncccn3)CC1)CS2 (stereo not drawn)	-4.0	·	·	·	·
COc1c2c(c3c(c1OC)c(=O)c1ccccc1n3C)OCO2	-11.7	·	·	22.0	·
SMILES	PriA SSB inh	VHR inh abs	SARS 3CLpro inh	CCHFV vOTU inh	RecA intein inh
Oc1cccc(NC(=S)Nc2ccc(SC(F)F)cc2)c1	11.9	9.6	3.1	20.5	1.1
CSc1ccccc1C(=O)Nc1nnc(Cc2cccs2)o1	45.0*	·	·	·	·
COCCN1C(=O)C(CC(=O)Nc2ccc(C(C)=O)cc2)SC1=Nc1ccccc1 (stereo not drawn)	-9.3	57.4*	4.0	7.9	·
O=Cc1cn(-c2ccccc2)nc1-c1ccc(F)cc1	-6.0	-6.1	-1.6	1.3	3.4
Cc1ccc(S(=O)(=O)NC(=O)NNC(=O)NC2CCCCC2)cc1	-4.0	·	·	·	·
Cc1ccccc1N1CCN(Cc2ccc(O)c3ncccc23)CC1	86.9*	·	·	·	·
CN(C)CCCN(C(=O)c1sc2ccccc2c1Cl)c1nc2c(F)cccc2s1	13.4	-2.5	-2.5	3.3	-0.3
Nc1nc(CSCc2ccccc2)nc(N2CCOCC2)n1	0.4	20.4	3.7	-0.8	1.0
CCOc1ccc(N(CC(=O)NCCc2ccccc2)C(=O)CCC(=O)Nc2cc(C)ccn2)cc1	104.3*	29.7	-4.8	28.0	-5.2
CCOC(=O)c1sc(NC(=O)c2ccc3c(c2)OCCO3)nc1-c1ccccc1	-8.0	·	·	·	·
O=C(Nc1nc(-c2ccccn2)cs1)c1ccc(Br)s1	56.4*	-1.7	3.0	2.2	-8.5
COc1cccc2c1C(=O)C=C(C)C2=O	12.2	-7.0	1.3	4.1	25.3
